Reference: the supplement of paper PMC11732987, “Enantioselective OTUD7B fragment discovery through chemoproteomics screening and high-throughput optimisation” (Communications Chemistry, 2025)

Legend:
Assay in all cases: log2 ratio of Biotin-Ahx-Ub-VS probe labelling (fragment/DMSO); higher = less target engagement (more negative = stronger competition), active = hit call of the paper (q ≤ 0.05, log2 ratio ≤ -1)
Details in all cases: compound concentration: 200 uM; treatment time: 3 h
USP19 = molecular target: T1, USP19 (UniProt O94966)
T1 sequence (whole entry): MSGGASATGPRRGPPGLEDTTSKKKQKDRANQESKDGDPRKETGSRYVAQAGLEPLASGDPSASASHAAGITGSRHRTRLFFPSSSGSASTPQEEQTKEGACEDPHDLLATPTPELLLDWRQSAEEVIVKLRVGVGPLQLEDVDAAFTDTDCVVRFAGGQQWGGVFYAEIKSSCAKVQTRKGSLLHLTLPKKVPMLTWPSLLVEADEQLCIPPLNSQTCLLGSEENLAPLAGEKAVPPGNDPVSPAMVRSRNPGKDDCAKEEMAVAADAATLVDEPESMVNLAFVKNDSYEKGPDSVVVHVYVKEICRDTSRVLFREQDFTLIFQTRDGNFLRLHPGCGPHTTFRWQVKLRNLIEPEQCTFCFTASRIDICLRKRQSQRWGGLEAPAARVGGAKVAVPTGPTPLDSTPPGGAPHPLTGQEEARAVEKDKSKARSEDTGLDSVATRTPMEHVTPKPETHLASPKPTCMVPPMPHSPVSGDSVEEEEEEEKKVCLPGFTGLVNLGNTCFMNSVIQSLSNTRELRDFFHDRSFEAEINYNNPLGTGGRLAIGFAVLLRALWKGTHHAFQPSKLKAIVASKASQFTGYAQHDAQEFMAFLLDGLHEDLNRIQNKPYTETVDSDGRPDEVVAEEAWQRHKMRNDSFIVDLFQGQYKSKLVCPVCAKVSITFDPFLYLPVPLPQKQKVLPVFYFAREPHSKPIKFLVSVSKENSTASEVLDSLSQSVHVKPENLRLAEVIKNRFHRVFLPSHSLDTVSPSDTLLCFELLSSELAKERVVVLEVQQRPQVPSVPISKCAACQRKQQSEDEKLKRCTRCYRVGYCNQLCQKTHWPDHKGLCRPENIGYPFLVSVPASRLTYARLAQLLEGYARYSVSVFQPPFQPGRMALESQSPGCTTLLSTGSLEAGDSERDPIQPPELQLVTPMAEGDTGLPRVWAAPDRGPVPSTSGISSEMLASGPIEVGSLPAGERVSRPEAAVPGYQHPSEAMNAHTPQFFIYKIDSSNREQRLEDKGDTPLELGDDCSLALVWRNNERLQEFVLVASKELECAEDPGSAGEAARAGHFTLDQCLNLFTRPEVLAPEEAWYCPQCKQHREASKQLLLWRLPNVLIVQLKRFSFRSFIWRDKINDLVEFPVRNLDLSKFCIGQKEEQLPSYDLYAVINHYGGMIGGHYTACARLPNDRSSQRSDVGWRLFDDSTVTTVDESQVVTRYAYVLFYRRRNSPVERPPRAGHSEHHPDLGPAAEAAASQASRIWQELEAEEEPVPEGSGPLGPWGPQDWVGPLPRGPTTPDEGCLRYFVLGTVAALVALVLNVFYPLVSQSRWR
Outline: (§1)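 Average log2 ratios of fragment over vehicle were obtained by unpaired t-test from global-median-normalised Spectronaut label-free quantities. Proteins with ≥2 unique peptides were included. HEK293T lysate (495 µg per sample) was treated in triplicate with fragment at 200 µM or vehicle for 3 h, then with Biotin-Ahx-Ub-VS at 0.5 µM final for 1 h, and labelled DUBs were NeutrAvidin-enriched and run by diaPASEF LC-MS/MS.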

USP24 = USP24 (UniProt Q9UPU5)
Outline: as §1

USP25 = molecular target: T2, USP25 (UniProt Q9UHP3)
T2 sequence (whole entry): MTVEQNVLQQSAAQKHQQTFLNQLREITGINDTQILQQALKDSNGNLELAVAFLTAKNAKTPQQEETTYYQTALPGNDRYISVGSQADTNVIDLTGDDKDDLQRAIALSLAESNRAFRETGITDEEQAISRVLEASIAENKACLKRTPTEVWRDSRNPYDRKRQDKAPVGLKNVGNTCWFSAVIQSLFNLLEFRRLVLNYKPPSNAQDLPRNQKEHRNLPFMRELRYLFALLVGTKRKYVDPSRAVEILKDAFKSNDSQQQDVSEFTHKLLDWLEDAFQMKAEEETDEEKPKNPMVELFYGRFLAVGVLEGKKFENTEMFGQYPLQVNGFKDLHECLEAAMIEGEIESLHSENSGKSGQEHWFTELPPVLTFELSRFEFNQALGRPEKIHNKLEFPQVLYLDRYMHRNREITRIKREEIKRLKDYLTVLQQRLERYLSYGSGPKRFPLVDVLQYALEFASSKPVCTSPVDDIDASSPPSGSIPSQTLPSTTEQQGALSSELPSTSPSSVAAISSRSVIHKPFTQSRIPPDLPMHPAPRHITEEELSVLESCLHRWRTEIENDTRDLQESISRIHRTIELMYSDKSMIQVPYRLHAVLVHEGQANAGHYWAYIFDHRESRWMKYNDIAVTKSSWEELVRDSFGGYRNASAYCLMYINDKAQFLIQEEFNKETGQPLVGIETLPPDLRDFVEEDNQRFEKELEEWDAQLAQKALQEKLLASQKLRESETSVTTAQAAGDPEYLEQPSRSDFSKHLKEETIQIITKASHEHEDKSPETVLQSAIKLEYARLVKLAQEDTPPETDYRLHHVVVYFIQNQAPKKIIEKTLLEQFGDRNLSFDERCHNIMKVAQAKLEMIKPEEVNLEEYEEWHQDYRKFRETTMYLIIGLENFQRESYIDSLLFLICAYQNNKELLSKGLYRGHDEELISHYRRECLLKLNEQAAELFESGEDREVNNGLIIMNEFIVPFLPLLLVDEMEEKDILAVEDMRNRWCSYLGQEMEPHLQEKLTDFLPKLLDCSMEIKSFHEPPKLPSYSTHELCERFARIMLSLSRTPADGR
Outline: as §1

USP28 = molecular target: T3, USP28 (UniProt Q96RU2)
T3 sequence (whole entry): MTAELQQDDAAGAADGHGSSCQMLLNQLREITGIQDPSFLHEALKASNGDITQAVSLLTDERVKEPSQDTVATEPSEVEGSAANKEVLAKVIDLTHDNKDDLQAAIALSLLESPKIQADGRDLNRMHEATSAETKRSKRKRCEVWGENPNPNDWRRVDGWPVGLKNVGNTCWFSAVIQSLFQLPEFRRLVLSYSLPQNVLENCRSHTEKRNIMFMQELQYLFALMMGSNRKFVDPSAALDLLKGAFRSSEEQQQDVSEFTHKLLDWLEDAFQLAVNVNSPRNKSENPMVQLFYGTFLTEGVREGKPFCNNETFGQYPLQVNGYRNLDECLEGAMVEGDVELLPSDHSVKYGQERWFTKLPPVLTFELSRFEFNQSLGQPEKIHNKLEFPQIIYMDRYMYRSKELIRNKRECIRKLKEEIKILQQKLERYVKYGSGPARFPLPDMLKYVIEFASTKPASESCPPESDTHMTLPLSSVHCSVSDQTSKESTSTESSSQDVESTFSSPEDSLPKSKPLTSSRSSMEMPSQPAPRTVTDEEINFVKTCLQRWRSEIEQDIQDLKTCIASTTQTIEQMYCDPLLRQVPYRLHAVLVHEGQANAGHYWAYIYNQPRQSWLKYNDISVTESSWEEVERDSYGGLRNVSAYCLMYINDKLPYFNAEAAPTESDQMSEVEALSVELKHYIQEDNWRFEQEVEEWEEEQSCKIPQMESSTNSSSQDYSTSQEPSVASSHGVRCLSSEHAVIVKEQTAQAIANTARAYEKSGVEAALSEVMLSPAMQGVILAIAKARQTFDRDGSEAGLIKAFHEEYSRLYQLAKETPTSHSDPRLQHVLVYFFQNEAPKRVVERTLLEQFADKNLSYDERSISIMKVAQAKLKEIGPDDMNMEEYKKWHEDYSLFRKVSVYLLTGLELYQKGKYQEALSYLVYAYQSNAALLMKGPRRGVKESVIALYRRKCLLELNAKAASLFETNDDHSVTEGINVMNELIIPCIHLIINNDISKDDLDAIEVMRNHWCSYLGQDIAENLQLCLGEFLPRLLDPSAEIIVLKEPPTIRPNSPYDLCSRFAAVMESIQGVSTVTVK
Outline: as §1

Measured: log2 ratio of Biotin-Ahx-Ub-VS probe labelling

Chain of USP24 (Q9UPU5 whole entry): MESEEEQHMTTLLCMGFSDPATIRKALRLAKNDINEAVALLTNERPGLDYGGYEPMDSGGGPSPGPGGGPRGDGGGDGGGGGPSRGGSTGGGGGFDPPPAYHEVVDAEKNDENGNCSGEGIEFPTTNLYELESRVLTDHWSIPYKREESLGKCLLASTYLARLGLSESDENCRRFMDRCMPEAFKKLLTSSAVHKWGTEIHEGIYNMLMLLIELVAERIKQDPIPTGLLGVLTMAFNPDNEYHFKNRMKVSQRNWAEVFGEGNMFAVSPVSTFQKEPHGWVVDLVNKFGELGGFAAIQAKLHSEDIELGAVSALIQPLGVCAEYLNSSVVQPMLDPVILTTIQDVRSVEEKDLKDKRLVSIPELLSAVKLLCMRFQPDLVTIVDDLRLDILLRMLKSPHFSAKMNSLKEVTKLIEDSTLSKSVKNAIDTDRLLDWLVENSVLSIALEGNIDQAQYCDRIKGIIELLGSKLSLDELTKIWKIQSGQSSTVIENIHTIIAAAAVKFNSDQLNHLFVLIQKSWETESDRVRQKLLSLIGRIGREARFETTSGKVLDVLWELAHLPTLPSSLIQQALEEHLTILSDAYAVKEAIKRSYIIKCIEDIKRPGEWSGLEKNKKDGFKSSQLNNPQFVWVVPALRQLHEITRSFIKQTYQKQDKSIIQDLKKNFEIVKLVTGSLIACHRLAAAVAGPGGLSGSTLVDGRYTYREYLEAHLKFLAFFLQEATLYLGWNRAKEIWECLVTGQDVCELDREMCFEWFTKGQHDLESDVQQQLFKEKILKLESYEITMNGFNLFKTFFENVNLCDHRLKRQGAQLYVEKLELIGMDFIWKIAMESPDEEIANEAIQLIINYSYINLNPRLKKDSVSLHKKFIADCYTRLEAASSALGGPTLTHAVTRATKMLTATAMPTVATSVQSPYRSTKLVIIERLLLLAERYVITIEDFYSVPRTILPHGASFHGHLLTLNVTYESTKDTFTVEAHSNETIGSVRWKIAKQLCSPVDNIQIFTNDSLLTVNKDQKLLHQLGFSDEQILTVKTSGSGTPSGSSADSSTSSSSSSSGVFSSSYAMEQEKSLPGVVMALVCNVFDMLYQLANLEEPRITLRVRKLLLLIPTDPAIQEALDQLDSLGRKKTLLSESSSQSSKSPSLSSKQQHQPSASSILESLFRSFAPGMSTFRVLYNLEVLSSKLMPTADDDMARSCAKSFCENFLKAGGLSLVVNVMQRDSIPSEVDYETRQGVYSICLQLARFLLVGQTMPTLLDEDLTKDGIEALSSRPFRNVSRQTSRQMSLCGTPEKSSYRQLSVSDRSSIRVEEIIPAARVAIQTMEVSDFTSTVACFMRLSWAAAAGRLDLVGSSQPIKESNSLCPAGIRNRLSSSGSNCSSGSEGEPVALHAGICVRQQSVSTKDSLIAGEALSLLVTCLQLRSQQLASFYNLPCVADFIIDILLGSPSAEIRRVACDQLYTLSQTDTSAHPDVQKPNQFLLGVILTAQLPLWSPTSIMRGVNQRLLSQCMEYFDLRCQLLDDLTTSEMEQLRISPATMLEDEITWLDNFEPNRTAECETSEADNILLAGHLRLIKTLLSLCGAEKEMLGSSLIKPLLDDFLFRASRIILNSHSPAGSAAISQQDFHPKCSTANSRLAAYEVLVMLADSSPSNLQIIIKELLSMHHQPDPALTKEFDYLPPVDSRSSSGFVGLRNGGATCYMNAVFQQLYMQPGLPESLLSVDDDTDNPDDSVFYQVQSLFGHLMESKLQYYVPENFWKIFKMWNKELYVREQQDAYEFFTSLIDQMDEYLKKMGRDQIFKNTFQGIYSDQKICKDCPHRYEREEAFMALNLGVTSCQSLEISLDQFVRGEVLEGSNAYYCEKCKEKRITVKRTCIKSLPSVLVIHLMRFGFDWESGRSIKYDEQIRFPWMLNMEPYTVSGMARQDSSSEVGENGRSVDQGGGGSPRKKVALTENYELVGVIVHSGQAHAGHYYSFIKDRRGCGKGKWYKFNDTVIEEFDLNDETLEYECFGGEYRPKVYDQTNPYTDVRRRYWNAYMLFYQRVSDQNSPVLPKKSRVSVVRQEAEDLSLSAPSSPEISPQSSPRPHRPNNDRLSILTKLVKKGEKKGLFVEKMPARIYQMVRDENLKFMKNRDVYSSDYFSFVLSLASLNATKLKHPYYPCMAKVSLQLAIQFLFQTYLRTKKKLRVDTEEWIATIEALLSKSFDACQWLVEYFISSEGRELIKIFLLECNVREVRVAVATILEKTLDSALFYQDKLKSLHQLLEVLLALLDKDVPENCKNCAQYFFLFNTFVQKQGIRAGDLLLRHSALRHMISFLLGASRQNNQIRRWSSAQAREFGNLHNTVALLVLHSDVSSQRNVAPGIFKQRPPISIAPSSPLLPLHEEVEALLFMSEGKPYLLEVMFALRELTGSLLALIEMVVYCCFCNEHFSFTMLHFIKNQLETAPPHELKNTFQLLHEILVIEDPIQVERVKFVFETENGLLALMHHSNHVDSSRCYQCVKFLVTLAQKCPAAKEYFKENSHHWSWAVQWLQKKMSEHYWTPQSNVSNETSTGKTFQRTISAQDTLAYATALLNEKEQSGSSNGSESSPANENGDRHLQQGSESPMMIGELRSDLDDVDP

Cc1cc(Cl)ccc1NC(=O)CCl
inactive: USP19 -0.055 | USP24 -0.224 | USP25 -0.208 | USP28 -0.682
